The values that follow come from PubChem BioAssay AID720579 (National Center for Advancing Translational Sciences (NCATS), 2013).

Each structure is given as a SMILES string. Out of some 310,000 compounds screened, about 1,900 (0.61%) were called active. Entries that show only a call come without a potency. Roughly 8% stayed inconclusive and do not appear here. Calls follow the shape of the full dose curve; tested in A549 cells. Only a selection was taken, and actives are over-represented in it overall.
Potency is read from the fitted curve at half-maximal effect.

The nature of the test: qHTS for Stage-Specific Inhibitors of Vaccinia Orthopoxvirus: mCherry Reporter Primary qHTS. Also: nearly all actives have a fitted effect of over 35% in size. The following applies: Vaccinia virus mCherry reporter infection, fluorescence; series mostly up to 36.5 µM. In general terms: In qHTS, concentration-response curves come from the screen itself.
As to `CCCC[C@@H]1CN=C(N)N1CCCC`, the Potency result is “inactive”.
For `COC(=O)[C@]12CCCCC=C1N(CCC1=CCCCC1)C(=O)[C@H](CC(=O)N1CCSCC1)C2`, the Potency entry is “inactive”.
For `Cc1ccc(S(=O)(=O)N2C[C@H]3n4c(=O)ccc(=O)n4C[C@H](OC(=O)NC4CCCC4)[C@@]3(O)C2)cc1`, the Potency result is “inactive”.
Regarding `COc1cccc(CNc2nc(NCc3cccs3)nc3ccsc23)c1`, the Potency result was “inactive”.
For the molecule `O=C(CSc1cccc2cccnc12)N/N=C/c1cccnc1`, the Potency is 11.2 µM (active).
For `CCCCSc1nc2ccccc2[nH]1` the value was “inactive”; for `Cc1ccc(C(=O)NC(C)C(c2cccs2)N2CCOCC2)cc1C` (configuration not stated), “inactive”; for `COc1ccc2[nH]c(C(=O)N3CCN(C)CC3)c(C)c2c1`, “inactive”.
For `CCCCN(C=O)c1c(CC)nc2c(OCCC3CCCCC3)cccn12` the value was “inactive”.
With `CC(C)(C)c1cc(C(=O)N/N=C/c2ccc([N+](=O)[O-])s2)n[nH]1`, the Potency was 11.2 µM (active).
Then `CCC(C)N1C(=O)S/C(=C/c2ccc(Sc3nc4ccccc4[nH]3)o2)C1=O` (configuration not stated), with 12.6 µM (active).
Then `Cc1cc2ccccn2c1C(=O)c1cccc(F)c1`, with “inactive”; and `CCC1NC(=O)c2cccnc2-n2c1nc1ccc(C)cc1c2=O` (configuration not stated), with “inactive”; and `COc1ccc(/C=N/Nc2nc3ccccc3c(=O)[nH]2)cc1`, with “inactive”.
For `Fc1cccc(Cc2c(-c3ccc(Cl)cc3)nc3ccc(Cl)cn23)c1` the value was “inactive”.
For the molecule `CC(=O)c1cccc(-c2cnc3c(NC=O)cc(-c4ccccc4Oc4ccccc4)cn23)c1`, the Potency entry was “inactive”.
Consider `CCCCCCCCN1C(=O)[C@H](CC(=O)NCc2cccc3ccccc23)C[C@@]2(C(=O)OC)CCCCC=C12`, for which the Potency result was “inactive”.
For the molecule `CCc1c(-c2ccc(F)cc2)ncn1Cc1cccc(-c2ccccc2)c1`, the Potency result is “inactive”.
For `CC1(Oc2cccc(F)c2)CCN(Cc2ccccc2OC(F)F)C1` (configuration not stated) the value was “inactive”.
For the molecule `CC(=O)Nc1cccc(Nc2nc(-c3cccs3)nc3ccccc23)c1`, the Potency was 7.08 µM (active).
On to `COc1ccc(S(=O)(=O)NCCc2c[nH]c3ccccc23)cc1OC`, for which the Potency result was “inactive”.
Then `O=C(C[C@H]1C[C@H](C(=O)N2CCOCC2)[C@@]2(CCC3CCCC3)c3[nH]c4ccc(Cl)cc4c3CCN2C1=O)NCc1ccco1`, with 7.08 µM (active); and `COc1ccc(Cn2c(=O)[nH]c3cc(C(=O)N4CCN(C(=O)c5ccco5)CC4)ccc3c2=O)cc1`, with “inactive”.
Then `CCCc1nc2c3ccccc3ccn2c1Cc1ccccc1C(F)(F)F`, with “inactive”.
Turning to `CCC(C)C(=O)O[C@@H]1C[C@@]2(C)C(c3ccoc3)OC(=O)CC23OC2(C)O[C@@]14[C@@]1(C)C(CC(=O)OC)C5(C)CC1(O)C(O)(C5OC(=O)C1(C)OC1C)C(OC(C)=O)[C@@]34O2` (some centres not stated), the Potency result was “inactive”.
Then `CCOC(=O)N1CCN(C(=O)C[C@@H]2C[C@@]3(C(=O)OC)CC(C)(C)CC=C3N(Cc3ccco3)C2=O)CC1`, with “inactive”.
Then `Cc1ccc(NC(=O)Cn2sc3ccccc3c2=O)cc1`, with “inactive”; and `CC=CCn1c(SCCCc2ccccc2)nc2c1c(=O)[nH]c(=O)n2C`, with “inactive”; and `Cc1nn(-c2ccccc2)c(C)c1NC(=O)CCl`, with 10 µM (active).
For `CN(C(=O)c1cccc(NC(=O)Cc2ccc(NC(=O)C3CCN(C(=O)C4CCCCC4)CC3)cc2)c1)C1CCC1` the value was “inactive”.
Consider `C/C(=N\NC(=O)Cc1ccc(Br)cc1)c1cccnc1`, for which the Potency entry was “inactive”.
Then `CC(=O)N1CCc2c(sc(NC(=O)CCS(=O)(=O)c3ccc(C)cc3)c2C(N)=O)C1`, with “inactive”; and `CC(C)OC(=O)c1ccc(NCc2cc(O)ccc2O)cc1Cl`, with 4.47 µM (active).
In the case of `CC(=O)N1Cc2cc(C(=O)NCc3cccc(F)c3)nc(-c3cccc(C4=CCCCC4)c3)c2[C@H]1CCO`, the Potency entry was “inactive”.
Turning to `c1ccc(-c2nccc(-c3ccc(-n4cnc5ccccc54)cc3)n2)nc1`, the Potency was 11.2 µM (active).
For the molecule `CCCC[C@@H]1CN=C(N)N1CCc1cc(C(F)(F)F)cc(C(F)(F)F)c1`, the Potency was 11.2 µM (active).
Regarding `COc1cc(OC)c(OC)cc1/C=C1\C=Cc2ccccc21`, the Potency result is “inactive”.
For `CC1(C(=O)Nc2cccc(Oc3ccccc3)c2)CCN1Cc1ccccc1Cl` (configuration not stated) the value was “inactive”; for `CCc1nc2c(OCc3cccc(OC)c3)cccn2c1N(C)C(=O)C(C)C`, “inactive”; for `Nc1ccc(/C=C/c2ccnc3ccccc23)c([N+](=O)[O-])c1`, “inactive”.
For `CC1(C)OC(=O)C2=C(C[C@@H](C3CC3)O[C@H]2CCc2cccc(Cl)c2)O1` the value was “inactive”; for `N#Cc1ccc(C(C(=O)NCc2ccccc2)n2c(=O)c(-c3ccco3)nc3ccccc32)cc1` (configuration not stated), “inactive”; for `COc1cccc(CNCCc2c[nH]c3ccccc23)c1OCc1ccccc1F`, 10 µM (active).
Then `CCCNC(=O)C1(C)CCN1C(=O)Cc1ccc(-c2ccccc2)cc1` (configuration not stated), with “inactive”; and `O=C(Nc1cccc2ccccc12)c1[nH]c(-c2ccccc2)c2c1C(=O)N(C1CC1)C2=O`, with “inactive”; and `NC(=S)NN=C1CCCC(C(F)(F)F)C1` (configuration not stated), with 10 µM (active).
Regarding `CN(C)c1ccc(C=Nc2ccc(/C=C/c3ccnc4ccccc34)cc2)cc1`, the Potency entry was “inactive”.
For `CCCCC[C@@H]1C=C(C(=O)OCC)[C@H](c2ccccc2)N1S(=O)(=O)c1ccc(C)cc1` the value was “inactive”; for `COc1ccc(C(=O)N2CCCCC2c2cc(C(=O)Nc3ccccc3)no2)cc1` (configuration not stated), “inactive”; for `CCOC(=O)[C@]12CCCC=C1N(Cc1ccc3c(c1)OCO3)C(=O)[C@H](CC(=O)N1CCN(C(=O)c3ccco3)CC1)C2`, “inactive”.
For `Cc1ccccc1-n1c(SCC(=O)NCc2cccs2)nnc1-c1ccncc1`, the Potency result is “inactive”.
Consider `CN(C)C(=O)c1cccc(-c2cnc3c(NC=O)cc(-c4ccc(C(=O)N5CCOCC5)cc4)cn23)c1`, for which the Potency result was “inactive”.
In the case of `CCN1CCN(c2ncnc3c2cnn3-c2ccc(C)c(C)c2)CC1`, the Potency entry is “inactive”.
As to `CC1(C(=O)O)CCN1C(=O)/C=C/c1ccccc1` (configuration not stated), the Potency result was “inactive”.
Take `Cc1ccc(S(=O)(=O)N2CC3C(=O)C[C@@H](c4ccccc4Cl)N(S(=O)(=O)c4ccc(C)cc4)C3CC2c2ccccc2)cc1` (some centres not stated): the Potency entry is “inactive”.
With `Cc1ccccc1NC(=O)Cc1nc(COC(=O)C(C)(C)Oc2ccc(Cl)cc2)cs1`, the Potency entry is “inactive”.
Then `Cc1nn(-c2ccccc2)c(C)c1NC(=O)COc1ccc(Cl)cc1Cl`, with “inactive”.
